Assay [1] concerns the target Luciferin 4-monooxygenase (Photinus pyralis) (UniProt P08659). Put plainly: qHTS assay to identify small molecule inhibitors of firefly luciferase (AID 1224835). Further: nearly all actives have a fitted effect of over 25% in size. Further: potency means the concentration at half of the fitted maximal effect. The essentials:
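Biochemical qHTS: compounds run as interplate titrations against purified firefly enzyme, with D-luciferin and ATP each at its KM concentration. Light output recorded by CCD imaging.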
On the technique in general: In qHTS, concentration-response curves come from the screen itself.

Assay [2] can be described thus: qHTS assay to identify small molecule agonists of the constitutive androstane receptor (CAR) signaling pathway - cell viability counter screen (AID 1224836). Further: on the % scale 0 is the no-effect control and ±100 the full control effect; nearly all actives have a fitted effect of over 45% in size. The essentials: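 Using CellTiter-Fluor, viability of HepG2 cells harbouring hCAR and CYP2B6-2.2kb was measured following 23 h incubation with a 15-concentration compound series plus PK11195 (0.75 uM final).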

The nature of assay [3]: qHTS assay to identify small molecule antagonists of the constitutive androstane receptor (CAR) signaling pathway - cell viability counter screen (AID 1224837). Further: on the % scale 0 is the no-effect control and ±100 the full control effect; nearly all actives have a fitted effect of over 45% in size. The essentials: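 HepG2 cells stably carrying hCAR and CYP2B6-2.2kb reporter, stimulated with 50 nM CITCO and compounds at 15 concentrations for 23 h at 37 C. Viability measured by CellTiter-Fluor fluorescence.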

For assay [4], the target named is Nuclear receptor subfamily 1 group I member 3 (Homo sapiens) (UniProt Q14994). Put plainly: qHTS assay to identify small molecule antagonists of the constitutive androstane receptor (CAR) signaling pathway (AID 1224838). Further: on the % scale 0 is the no-effect control and ±100 the full control effect; nearly all actives have a fitted effect of over 40% in size. The gist of the method: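 HepG2 cells stably carrying hCAR and a CYP2B6-2.2kb luciferase reporter, seeded 4 hrs before compound (15 concentrations). Stimulated with 50 nM CITCO for 24 hr at 37 C. ONE-Glo luminescence read after 30 min at room temperature.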

For assay [5] the target is unchanged. Description: qHTS assay to identify small molecule agonists of the constitutive androstane receptor (CAR) signaling pathway (AID 1224839). Further: nearly all actives have a fitted effect of over 15% in size. Further: potency means the concentration at half of the fitted maximal effect. On activation: on the % scale 0 is the no-effect control and ±100 the full control effect. The gist of the method:
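Double-stable HepG2 cells (hCAR, CYP2B6-2.2kb) seeded 4 h before compound addition. Exposure 24 h with 0.75 uM PK11195 final. Luciferase detected by ONE-Glo.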

Assay [6] in a line: qHTS assay to identify small molecule antagonists of the estrogen related receptor signaling pathway with the pleiotropic PPARgamma coactivator (PGC) from Tox21 10K library - cell viability counter screen (AID 1224840; active means well fitted cell-killing curve with a large enough effect in the repeat runs, not every such curve was filed as active; further: on the % scale 0 is the no-effect control and ±100 the full control effect; nearly all actives have a fitted effect of over 40% in size). The gist of the method: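 PGC/ERR cells (2,000/well) plated 6 h, then compound-treated for 17.5 h at 37 C. Viability measured by CellTiter-Fluor fluorescence after 30 min at 37 C, multiplexed with the pathway assay.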

Assay [7] is described as follows: qHTS assay to identify small molecule antagonists of the estrogen related receptor signaling pathway with the pleiotropic PPARgamma coactivator (PGC) from Tox21 10K library (AID 1224841; call rule not given here; further: potency means the concentration at half of the fitted maximal effect; actives are mostly falling curves and most rising ones were filed inactive; nearly all actives have a fitted effect of over 50% in size). The essentials:
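PGC/ERR cell line, 2,000 cells/well, pre-incubated 6 hours at 37 C, then exposed to compounds for 18 hours at 37 C; luciferase read with One-Glo luminescence after 30 min at room temperature.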

Assay [8] can be described thus: qHTS assay to identify small molecule agonists of the estrogen related receptor signaling pathway with the pleiotropic PPARgamma coactivator (PGC) from Tox21 10K library (AID 1224842). Further: on the % scale 0 is the no-effect control and ±100 the full control effect; nearly all actives have a fitted effect of over 15% in size. The essentials: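 PGC/ERR reporter cell line, 2,000 cells per well, incubated 6 h at 37 C before 23 nL compound in DMSO was added. After 18 h at 37 C, One-Glo luminescence read following 30 min at room temperature.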

Assay [9] concerns the target Thyrotropin receptor (Homo sapiens) (UniProt P16473). Description: qHTS assay to identify small molecule agonists of the thyroid stimulating hormone receptor (TSHR) signaling pathway (AID 1224843; calls by dose curve; further: nearly all actives have a fitted effect of over 45% in size; further: potency means the concentration at half of the fitted maximal effect; on activation: on the % scale 0 is the no-effect control and ±100 the full control effect). The gist of the method: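 Steps: seed 800 TSHR-HEK293 cells per well; add test compound and hold 30 min at ambient temperature; dispense cAMP-d2 then anti-cAMP cryptate; incubate 1 h at ambient; measure fluorescence intensity.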

A short description of assay [10]: qHTS assay to identify small molecule agonists of the hypoxia (HIF-1) signaling pathway - cell viability counter screen (AID 1224844; calls by dose curve; further: nearly all actives have a fitted effect of over 50% in size; further: potency means the concentration at half of the fitted maximal effect). The essentials:
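HRE-bla ME-180 cells, 2,000/well in 0.5% dialyzed FBS medium, treated 17 h at 37C with compounds. Viability read in the same wells as the bla reporter, by CellTiter-Glo luminescence after 30 min at room temperature.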

Assay [11] is described as follows: qHTS assay to identify small molecule agonists of the hypoxia (HIF-1) signaling pathway (AID 1224846; active means well fitted activation curve with a large enough effect in the signal ratio in the repeat runs, not every such curve was filed as active; the % refers to the signal ratio; further: on the % scale 0 is the no-effect control and ±100 the full control effect). The gist of the method: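 HRE-bla ME-180 beta-lactamase reporter cells in medium with 0.5% dialyzed FBS, pre-incubated 5 h then exposed to compounds 17 h at 37C, 5% CO2; reporter induction read with CCF4-AM FRET substrate.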
The nature of assay [12]: qHTS assay to identify small molecule agonists of H2AX - cell viability counter screen (AID 1224847; calls by dose curve; further: nearly all actives have a fitted effect of over 30% in size; further: potency means the concentration at half of the fitted maximal effect). The essentials:
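Quantitative HTS viability measurement: CHO-K1 wild-type cells in serum (10% FBS) medium, short 3 hr drug exposure at 37C with 0.76% DMSO, CellTiter-Glo luminescent detection.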

A short description of assay [13]: qHTS assay to identify small molecule antagonists of the estrogen related receptor (ERR) signaling pathway from Tox21 library (AID 1224848). Further: potency means the concentration at half of the fitted maximal effect; nearly all actives have a fitted effect of over 50% in size. The essentials:
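Luminescent reporter read-out (ONE-Glo) from NTP's ERR cell line after 18 h treatment at 37 C with DMSO-dissolved Tox21 compounds; cells pre-plated 6 h beforehand at 2,000 per well.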

Assay [14] in a line: qHTS assay to identify small molecule agonists of the estrogen related receptor (ERR) signaling pathway from Tox21 library (AID 1224849; calls by dose curve; further: on the % scale 0 is the no-effect control and ±100 the full control effect; nearly all actives have a fitted effect of over 15% in size). The settings on record: ERR reporter cell line, ONE-Glo luciferase, 18 h; at 92.4 µM (top of the series). The gist of the method: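 ERR reporter cells (NTP line) pre-incubated 6 hours at 37 C, then exposed to compounds for 18 hours at 37 C. ONE-Glo luciferase luminescence was read after 30 minutes at room temperature.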

The nature of assay [15]: qHTS RealTime-Glo MT Cell Viability Assay in HepG2 cells - 24 hour (AID 1224867). Further: on the % scale 0 is the no-effect control and ±100 the full control effect; nearly all actives have a fitted effect of over 50% in size. The essentials:
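Viability was tracked continuously by NanoLuc luminescence from prosubstrate reduced by living HepG2 cells, at successive time points over 40 h of compound exposure. Cells with reagent were preincubated 5 h at 37 °C before compound addition.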

Assay [16] in a line: qHTS RealTime-Glo MT Cell Viability Assay in HEK293 cells - 32 hour (AID 1224868). Further: nearly all actives have a fitted effect of over 50% in size. Further: potency means the concentration at half of the fitted maximal effect. The essentials:
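Viability tracked continuously by luminescence as live cells reduce a prosubstrate for NanoLuc; HEK293 cells preincubated 5 h, compound-treated at 37 C, and read at 0, 8, 16, 24, 32 and 40 h.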

Assay [17] in a line: A CellTox Green Cytotoxicity Assay to monitor cytotoxicity in HEK293 cells - 0 hour (AID 1224869). The gist of the method: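 HEK293 cells, 600/well, were preincubated 5 hours and then exposed to compounds at 37 C for up to 40 hours. A cell-impermeant cyanine dye staining dead-cell DNA was read by fluorescence at 0, 8, 16, 24, 32 and 40 h time points.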
Assay [18] in a line: qHTS assay to identify small molecule antagonists of the estrogen related receptor (ERR) signaling pathway from Tox21 library - cell viability counter screen (AID 1224834). Further: nearly all actives have a fitted effect of over 30% in size. Further: potency means the concentration at half of the fitted maximal effect. The gist of the method: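 ERR reporter cells, 2,000 per well, rested 6 h, then exposed to compound in DMSO for 17.5 hours at 37 C. Viability read as fluorescence after 30 min with CellTiter-Fluor.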
A short description of assay [19]: qHTS assay to identify small molecule agonists of H2AX (AID 1224845; active means well fitted activation curve with a large enough effect in the signal ratio in the repeat runs, not every such curve was filed as active; the % refers to the signal ratio; further: on the % scale 0 is the no-effect control and ±100 the full control effect). The gist of the method: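 Wild-type CHO-K1 cells, plated overnight, exposed 3hr at 37C to 15 concentrations (0.76% DMSO final). Lysed, then HTRF anti-pH2AX (S139) cryptate and anti-H2AX-d2 antibodies, 24 hr room temperature; 665/620 nm emission read.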

Each structure is given as a SMILES string. Where “and” joins values, the source holds several entries; their conditions need not be identical. Identical values can stand only once. Results filed as inconclusive are left out. The source holds several records for some structures; these can differ, active in one and inactive in another. Calls of active or inactive are those of the source. Unless noted, the call rests on the fitted dose curve; in most records, active means well fitted curve in the direction sought with a large enough effect in the repeat runs; inconclusive means weak or mixed curves; inactive means no such curve, though single readings can be large; an effect the other way counts as inactive or inconclusive.

Chain of Nuclear receptor subfamily 1 group I member 3 (Homo sapiens) (Q14994 whole entry, looked up): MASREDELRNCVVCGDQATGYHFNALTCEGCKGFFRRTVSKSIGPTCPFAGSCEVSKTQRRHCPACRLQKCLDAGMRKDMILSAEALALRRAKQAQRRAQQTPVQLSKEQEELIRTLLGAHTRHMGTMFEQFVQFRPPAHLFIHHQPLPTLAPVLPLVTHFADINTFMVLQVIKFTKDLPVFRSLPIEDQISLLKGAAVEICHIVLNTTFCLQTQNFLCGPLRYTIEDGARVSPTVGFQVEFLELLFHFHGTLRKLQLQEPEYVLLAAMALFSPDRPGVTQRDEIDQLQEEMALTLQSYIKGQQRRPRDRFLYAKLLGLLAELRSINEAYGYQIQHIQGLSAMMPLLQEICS
Chain of Thyrotropin receptor (Homo sapiens) (P16473 whole entry, looked up): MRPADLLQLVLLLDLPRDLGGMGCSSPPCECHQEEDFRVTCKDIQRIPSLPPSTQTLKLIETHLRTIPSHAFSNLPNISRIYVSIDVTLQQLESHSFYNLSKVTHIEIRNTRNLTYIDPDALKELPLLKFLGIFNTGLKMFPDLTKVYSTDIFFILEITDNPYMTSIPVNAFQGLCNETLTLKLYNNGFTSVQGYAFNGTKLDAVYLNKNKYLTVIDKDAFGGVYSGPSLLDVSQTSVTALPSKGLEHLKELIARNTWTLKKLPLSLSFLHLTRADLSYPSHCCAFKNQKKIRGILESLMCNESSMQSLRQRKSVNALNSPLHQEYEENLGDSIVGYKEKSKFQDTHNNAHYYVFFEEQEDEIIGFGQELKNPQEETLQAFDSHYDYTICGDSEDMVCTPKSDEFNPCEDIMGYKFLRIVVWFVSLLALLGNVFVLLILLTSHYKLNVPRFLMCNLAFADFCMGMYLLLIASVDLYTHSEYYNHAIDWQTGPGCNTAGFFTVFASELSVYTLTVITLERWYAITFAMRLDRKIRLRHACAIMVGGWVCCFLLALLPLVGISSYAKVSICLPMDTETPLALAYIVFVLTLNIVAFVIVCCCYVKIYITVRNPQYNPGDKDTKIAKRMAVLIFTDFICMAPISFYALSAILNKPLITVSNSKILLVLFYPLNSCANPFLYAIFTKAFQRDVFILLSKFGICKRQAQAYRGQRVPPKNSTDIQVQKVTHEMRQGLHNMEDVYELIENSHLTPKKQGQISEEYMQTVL
Chain of Luciferin 4-monooxygenase (Photinus pyralis) (P08659 whole entry, looked up): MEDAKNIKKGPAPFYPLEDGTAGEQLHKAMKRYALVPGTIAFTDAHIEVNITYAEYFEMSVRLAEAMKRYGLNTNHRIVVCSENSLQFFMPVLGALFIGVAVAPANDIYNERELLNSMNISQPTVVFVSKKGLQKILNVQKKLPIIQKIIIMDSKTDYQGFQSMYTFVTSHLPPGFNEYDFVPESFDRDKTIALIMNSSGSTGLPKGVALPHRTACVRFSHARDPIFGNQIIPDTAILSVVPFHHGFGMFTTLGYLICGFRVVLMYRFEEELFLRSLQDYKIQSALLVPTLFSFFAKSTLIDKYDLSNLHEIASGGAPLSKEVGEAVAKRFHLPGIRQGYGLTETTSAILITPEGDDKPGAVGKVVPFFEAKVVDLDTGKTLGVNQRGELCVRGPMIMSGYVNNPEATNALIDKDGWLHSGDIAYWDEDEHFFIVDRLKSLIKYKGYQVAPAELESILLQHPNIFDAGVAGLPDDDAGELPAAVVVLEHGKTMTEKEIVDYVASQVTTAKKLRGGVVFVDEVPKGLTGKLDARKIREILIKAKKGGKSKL

As for `CCOCN(C(=O)CCl)c1c(C)cccc1CC`, the Potency entry in assay [1], in [2], in assay [3], in assay [4], in assay [6] and in [8] was “inactive” each time. Besides, the Potency result in assay [12], in assay [15], in assay [16] and in [17] was “inactive” throughout. Moreover, the Potency was 18.3 µM (active) and 15.4 µM (active) in assay [5]; 36.4 µM (active) and 13.7 µM (active) in assay [7]; 8.15 µM (active) and inactive in assay [9]; 51.9 µM (active) in assay [10]; 23 µM (active) and 27.3 µM (active) in assay [13]. The compound was classed as inactive in assay [11]. The activity change, positive = activation in [14] was -61% (inactive) and -71.1% (inactive).
Consider `Oc1cc(Cl)c(Cl)cc1Cl`, for which the Potency entry in assay [18], in assay [1], in [2], in assay [3], in assay [6] and in [9] was “inactive” each time. Besides, the Potency entry in assay [10], in [19], in assay [15], in assay [16] and in [17] was “inactive” throughout. Also, in [11], the result was inactive. Moreover, the Potency in [12] was 100 µM (active) and inactive.
For `NNC(=S)NN`, the Potency result in assay [1], in assay [2], in assay [3], in assay [8], in assay [9] and in assay [19] was “inactive” throughout. In addition, the Potency result in assay [12], in [15], in assay [16] and in assay [17] was “inactive” each time. In addition, the Potency is 62.8 µM (active) and 61.1 µM (active) in assay [7]; 62.8 µM (active) in [13]. Also, in assay [14], the activity change, positive = activation is -65.9% (inactive) and -38.7% (inactive).
With `CN(C)c1ccc(C(=O)c2ccc(N(C)C)cc2)cc1`, the Potency result in assay [18] is “inactive and 9.69 µM (active)”; in assay [1], 35.2 µM (active) and 10 µM (active); in assay [5], 1.93 µM (active); in assay [16] it was 2.75 µM (active). For the same compound, the Potency entry in assay [3], in assay [4], in assay [6], in assay [10], in assay [19] and in assay [15] was “inactive” each time. Further, the Potency result in assay [17] is “inactive”. Moreover, the compound was classed as inactive in [11].
With `C#CCOS(=O)OC1CCCCC1Oc1ccc(C(C)(C)C)cc1` (centres undefined), the Potency in assay [18] is 4.33 µM (active); in assay [5] it was “inactive and 5.45 µM (active)”; in assay [7], 3.86 µM (active) and 3.06 µM (active); in assay [9] it was 12.2 µM (active) and 24.3 µM (active); in assay [10] it was 43.6 µM (active); in assay [12] it was 4.5 µM (active). Besides, the Potency was 1.37 µM (active) and 1.54 µM (active) in assay [13]; 13.8 µM (active) and 19.5 µM (active) in assay [16]. Further, the Potency result in [4], in [6], in assay [8] and in [17] was “inactive” in each case. The activity change, positive = activation in assay [14] was -66% (inactive) and -59.3% (inactive).
`CCCCN(CCCC)N=O`: the Potency entry in assay [18], in assay [1], in [2], in assay [3], in assay [6] and in assay [9] was “inactive” each time. In addition, the Potency entry in [10], in assay [19], in [12], in [15], in [16] and in [17] was “inactive” throughout. The compound was called inactive in [11].
Take `Cc1cc(C)cc(C)c1`: the Potency entry in assay [18], in assay [1], in assay [2], in assay [3], in assay [6] and in [9] was “inactive” throughout. Besides, the Potency result in assay [10], in assay [19], in assay [12], in assay [15], in assay [16] and in assay [17] was “inactive” each time. Also, the compound was classed as inactive in [11].

For the origin of these results see PubChem BioAssay (Tox21).
